The record followed here is paper PMC7862700, “An all-to-all approach to the identification of sequence-specific readers for epigenetic DNA modifications on cytosine”.

What all share (assay): DAPPL (digital affinity profiling via proximity ligation, sequencing); 10 mM Tris-HCl pH 7.5, 50 mM NaCl, 1 mM DTT, 4% glycerol, room temperature, 30 min; GST-TFs on glutathione beads, 16-mer random dsDNA library, 0.1% formaldehyde crosslink after washing; high values mean tight binding
One assay has as its target T1, FEV (Homo sapiens, UniProt Q99581 1-238).
T1 sequence: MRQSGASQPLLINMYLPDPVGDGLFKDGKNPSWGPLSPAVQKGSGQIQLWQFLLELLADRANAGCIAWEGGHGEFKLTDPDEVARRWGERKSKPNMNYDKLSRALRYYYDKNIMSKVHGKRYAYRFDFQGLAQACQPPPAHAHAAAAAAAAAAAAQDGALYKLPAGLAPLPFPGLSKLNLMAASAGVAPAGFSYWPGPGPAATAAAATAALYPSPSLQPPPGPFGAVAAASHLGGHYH
To be noted: protein: recombinant; tags: N-terminal GST; dsDNA, one strand shown. A digest of the protocol: (§1)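 Binding signal is each hexamer's read frequency for a factor divided by its frequency in the tag-only sample. The factors were GST-fused human transcription factors from yeast, captured on glutathione beads, DNA-barcoded and pooled with that sample. Pools were incubated with 200 nmole of a random double-stranded 16-mer DNA library in Tris/NaCl/DTT/glycerol buffer at room temperature for 30 min, then washed, crosslinked with 0.1% formaldehyde, proximity-ligated with BsaI/T4 ligase (1 h, 37 °C), PCR-amplified and sequenced on an Illumina NextSeq500.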

Another assay deals with ETV5 (Homo sapiens, UniProt P41161 1-510). To be noted: protein: recombinant; tags: N-terminal GST; dsDNA, one strand shown. A digest of the protocol:
as §1

The next assay has as its target HSF1 (Homo sapiens, UniProt Q00613 1-529). To be noted: protein: recombinant; tags: N-terminal GST; chain copies: 3; dsDNA, one strand shown. Summed up:
as §1

In another assay the target is T2, SPIC (Homo sapiens, UniProt Q8N5J4 1-248).
T2 sequence: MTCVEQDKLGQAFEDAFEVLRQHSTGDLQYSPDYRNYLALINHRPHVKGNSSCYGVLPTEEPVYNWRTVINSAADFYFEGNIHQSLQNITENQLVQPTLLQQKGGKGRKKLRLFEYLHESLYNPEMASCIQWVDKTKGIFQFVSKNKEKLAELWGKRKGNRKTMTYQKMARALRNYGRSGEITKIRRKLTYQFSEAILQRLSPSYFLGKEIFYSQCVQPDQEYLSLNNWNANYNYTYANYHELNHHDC
To be noted: protein: recombinant; tags: N-terminal GST; dsDNA, one strand shown. Summed up: as §1

The next assay addresses ELF4 (Homo sapiens, UniProt Q99607 1-663). To be noted: protein: recombinant; tags: N-terminal GST; dsDNA, one strand shown. Summed up: as §1
For a further assay, the target named is T3, ELK4 (Homo sapiens, UniProt P28324-2 1-405).
T3 sequence: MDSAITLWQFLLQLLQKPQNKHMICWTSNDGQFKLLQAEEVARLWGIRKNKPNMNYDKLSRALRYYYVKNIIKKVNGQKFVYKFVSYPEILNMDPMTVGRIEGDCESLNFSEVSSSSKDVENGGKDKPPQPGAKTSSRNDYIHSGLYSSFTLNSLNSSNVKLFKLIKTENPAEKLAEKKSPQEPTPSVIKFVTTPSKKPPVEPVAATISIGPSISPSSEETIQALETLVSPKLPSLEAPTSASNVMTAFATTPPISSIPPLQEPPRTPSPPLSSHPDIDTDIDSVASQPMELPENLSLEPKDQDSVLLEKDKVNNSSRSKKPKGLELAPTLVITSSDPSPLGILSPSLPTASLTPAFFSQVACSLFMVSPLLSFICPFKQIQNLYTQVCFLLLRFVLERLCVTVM
As to conditions: protein: recombinant; tags: N-terminal GST; dsDNA, one strand shown. Summed up:
as §1

The target in another assay is T4, ETV2 (Homo sapiens, UniProt O00321 1-342).
T4 sequence: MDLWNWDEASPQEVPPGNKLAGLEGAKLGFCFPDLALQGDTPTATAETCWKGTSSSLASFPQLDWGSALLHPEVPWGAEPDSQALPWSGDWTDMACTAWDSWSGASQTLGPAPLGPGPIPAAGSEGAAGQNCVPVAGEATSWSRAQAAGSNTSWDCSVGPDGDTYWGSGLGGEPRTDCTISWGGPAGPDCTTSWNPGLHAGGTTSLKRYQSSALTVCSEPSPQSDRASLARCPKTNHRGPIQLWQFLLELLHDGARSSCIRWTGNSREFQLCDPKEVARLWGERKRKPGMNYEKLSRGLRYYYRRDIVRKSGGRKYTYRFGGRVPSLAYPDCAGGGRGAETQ
To be noted: protein: recombinant; tags: N-terminal GST; dsDNA, one strand shown. Summed up:
as §1

The target of the next assay is T5, ELF3 (Homo sapiens, UniProt P78545 1-371).
T5 sequence: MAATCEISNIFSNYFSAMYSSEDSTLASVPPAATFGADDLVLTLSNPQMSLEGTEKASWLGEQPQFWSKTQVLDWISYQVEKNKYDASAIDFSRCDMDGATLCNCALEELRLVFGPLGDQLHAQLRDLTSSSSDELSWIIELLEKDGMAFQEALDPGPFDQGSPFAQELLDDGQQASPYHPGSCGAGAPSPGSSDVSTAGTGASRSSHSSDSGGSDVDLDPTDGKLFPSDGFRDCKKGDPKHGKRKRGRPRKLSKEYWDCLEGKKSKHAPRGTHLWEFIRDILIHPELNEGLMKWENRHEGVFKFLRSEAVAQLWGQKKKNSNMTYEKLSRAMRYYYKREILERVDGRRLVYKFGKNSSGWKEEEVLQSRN
To be noted: protein: recombinant; tags: N-terminal GST; dsDNA, one strand shown. Summed up:
as §1

Another assay deals with CRX (Homo sapiens, UniProt O43186 1-299). To be noted: protein: recombinant; tags: N-terminal GST; dsDNA, one strand shown. A digest of the protocol: as §1
Sequence of CRX (O43186 whole entry): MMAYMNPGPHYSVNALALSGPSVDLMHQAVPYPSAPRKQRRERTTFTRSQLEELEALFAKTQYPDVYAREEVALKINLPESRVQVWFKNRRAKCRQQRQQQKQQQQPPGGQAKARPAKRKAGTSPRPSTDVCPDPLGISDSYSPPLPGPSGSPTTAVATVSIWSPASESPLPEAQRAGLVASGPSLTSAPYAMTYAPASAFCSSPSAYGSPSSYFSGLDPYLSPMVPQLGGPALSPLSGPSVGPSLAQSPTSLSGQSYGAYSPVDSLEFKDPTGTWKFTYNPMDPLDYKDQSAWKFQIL
Another assay has as its target ETV1 (Homo sapiens, UniProt P50549 1-477). As to conditions: protein: recombinant; tags: N-terminal GST; dsDNA, one strand shown. Summed up: as §1
In a further assay the target is T6, ERF (Homo sapiens, UniProt P50548 1-548).
T6 sequence: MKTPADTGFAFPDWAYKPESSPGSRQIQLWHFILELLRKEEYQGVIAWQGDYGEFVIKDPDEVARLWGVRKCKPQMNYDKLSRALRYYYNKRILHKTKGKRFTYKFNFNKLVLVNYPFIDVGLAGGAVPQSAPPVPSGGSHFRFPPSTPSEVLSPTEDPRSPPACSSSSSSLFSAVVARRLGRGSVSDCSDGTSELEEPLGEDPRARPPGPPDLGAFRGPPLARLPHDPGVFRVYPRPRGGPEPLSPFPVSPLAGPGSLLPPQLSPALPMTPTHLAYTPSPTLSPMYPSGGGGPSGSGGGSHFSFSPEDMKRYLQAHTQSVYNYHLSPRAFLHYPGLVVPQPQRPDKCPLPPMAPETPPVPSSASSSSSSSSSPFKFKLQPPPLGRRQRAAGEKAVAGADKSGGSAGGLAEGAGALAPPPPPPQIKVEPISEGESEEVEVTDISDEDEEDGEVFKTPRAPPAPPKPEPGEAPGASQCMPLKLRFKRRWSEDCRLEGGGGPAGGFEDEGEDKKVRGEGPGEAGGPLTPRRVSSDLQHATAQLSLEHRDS
As to conditions: protein: recombinant; tags: N-terminal GST; dsDNA, one strand shown. A digest of the protocol: as §1

The target of a further assay is T7, ETV3L (Homo sapiens, UniProt Q6ZN32 1-361).
T7 sequence: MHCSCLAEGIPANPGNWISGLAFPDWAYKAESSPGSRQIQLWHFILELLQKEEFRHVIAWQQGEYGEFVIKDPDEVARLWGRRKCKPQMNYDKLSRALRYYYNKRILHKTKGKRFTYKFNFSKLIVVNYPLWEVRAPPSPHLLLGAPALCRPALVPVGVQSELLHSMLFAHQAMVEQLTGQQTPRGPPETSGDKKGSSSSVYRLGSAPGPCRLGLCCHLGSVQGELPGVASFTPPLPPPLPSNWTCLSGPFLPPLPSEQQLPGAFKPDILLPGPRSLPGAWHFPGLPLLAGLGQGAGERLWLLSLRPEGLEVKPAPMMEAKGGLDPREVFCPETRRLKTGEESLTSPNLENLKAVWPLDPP
As to conditions: protein: recombinant; tags: N-terminal GST; dsDNA, one strand shown. Summed up:
as §1

The target of the next assay is T8, ETS2 (Homo sapiens, UniProt P15036 1-469).
T8 sequence: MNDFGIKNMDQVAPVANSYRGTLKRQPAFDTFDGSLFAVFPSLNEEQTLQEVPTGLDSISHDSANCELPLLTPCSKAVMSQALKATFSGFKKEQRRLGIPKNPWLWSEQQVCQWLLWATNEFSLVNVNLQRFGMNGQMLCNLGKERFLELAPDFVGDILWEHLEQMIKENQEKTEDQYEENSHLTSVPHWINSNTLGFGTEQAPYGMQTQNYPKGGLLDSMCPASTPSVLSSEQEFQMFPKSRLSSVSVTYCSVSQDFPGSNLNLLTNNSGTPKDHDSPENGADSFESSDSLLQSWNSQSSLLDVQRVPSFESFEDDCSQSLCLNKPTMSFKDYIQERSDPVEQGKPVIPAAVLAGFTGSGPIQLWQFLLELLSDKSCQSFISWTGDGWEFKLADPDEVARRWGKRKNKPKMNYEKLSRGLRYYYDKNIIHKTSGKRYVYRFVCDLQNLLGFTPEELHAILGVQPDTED
To be noted: protein: recombinant; tags: N-terminal GST; dsDNA, one strand shown. A digest of the protocol:
as §1

The next assay deals with T9, SPDEF (Homo sapiens, UniProt O95238 1-335).
T9 sequence: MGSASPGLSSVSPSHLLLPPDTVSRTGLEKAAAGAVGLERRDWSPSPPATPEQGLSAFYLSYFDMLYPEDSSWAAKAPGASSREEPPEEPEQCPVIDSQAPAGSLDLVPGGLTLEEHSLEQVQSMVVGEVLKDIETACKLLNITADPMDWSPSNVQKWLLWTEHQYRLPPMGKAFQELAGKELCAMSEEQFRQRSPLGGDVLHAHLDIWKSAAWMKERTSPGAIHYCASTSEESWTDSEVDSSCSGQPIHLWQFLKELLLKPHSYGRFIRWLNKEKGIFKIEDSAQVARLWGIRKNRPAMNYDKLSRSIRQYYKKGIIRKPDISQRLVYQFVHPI
As to conditions: protein: recombinant; tags: N-terminal GST; dsDNA, one strand shown. A digest of the protocol: as §1

The next assay deals with T10, ETV7 (Homo sapiens, UniProt Q9Y603 1-341).
T10 sequence: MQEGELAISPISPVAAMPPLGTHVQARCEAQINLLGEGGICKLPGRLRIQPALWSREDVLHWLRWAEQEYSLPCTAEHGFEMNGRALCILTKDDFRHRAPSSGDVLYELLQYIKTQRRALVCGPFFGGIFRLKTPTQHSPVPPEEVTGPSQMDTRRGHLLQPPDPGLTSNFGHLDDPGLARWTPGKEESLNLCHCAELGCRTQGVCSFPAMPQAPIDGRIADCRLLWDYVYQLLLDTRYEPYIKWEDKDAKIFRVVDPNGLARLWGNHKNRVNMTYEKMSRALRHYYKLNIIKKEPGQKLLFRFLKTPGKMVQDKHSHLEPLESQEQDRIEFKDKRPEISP
To be noted: protein: recombinant; tags: N-terminal GST; dsDNA, one strand shown. Summed up: as §1

A further assay addresses T11, ELF5 (Homo sapiens, UniProt Q9UKW6-2 1-255).
T11 sequence: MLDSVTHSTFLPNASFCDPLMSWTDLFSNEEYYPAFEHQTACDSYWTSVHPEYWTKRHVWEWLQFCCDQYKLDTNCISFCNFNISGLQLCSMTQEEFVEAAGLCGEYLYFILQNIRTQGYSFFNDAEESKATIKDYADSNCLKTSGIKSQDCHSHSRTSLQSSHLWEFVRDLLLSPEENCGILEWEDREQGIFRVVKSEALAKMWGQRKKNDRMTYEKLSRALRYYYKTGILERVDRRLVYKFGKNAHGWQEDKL
To be noted: protein: recombinant; tags: N-terminal GST; dsDNA, one strand shown. Summed up:
as §1

Another assay has as its target T12, ETV3 (Homo sapiens, UniProt P41162-2 1-143).
T12 sequence: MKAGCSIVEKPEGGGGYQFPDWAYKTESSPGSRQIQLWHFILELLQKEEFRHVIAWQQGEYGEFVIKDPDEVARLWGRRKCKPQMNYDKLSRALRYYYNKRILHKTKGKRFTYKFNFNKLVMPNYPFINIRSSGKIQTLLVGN
To be noted: protein: recombinant; tags: N-terminal GST; dsDNA, one strand shown. A digest of the protocol:
as §1

For the next assay, the target named is ETV6 (Homo sapiens, UniProt P41212 1-452). As to conditions: protein: recombinant; tags: N-terminal GST; dsDNA, one strand shown. Summed up: as §1
Sequence of ETV6 (P41212 whole entry): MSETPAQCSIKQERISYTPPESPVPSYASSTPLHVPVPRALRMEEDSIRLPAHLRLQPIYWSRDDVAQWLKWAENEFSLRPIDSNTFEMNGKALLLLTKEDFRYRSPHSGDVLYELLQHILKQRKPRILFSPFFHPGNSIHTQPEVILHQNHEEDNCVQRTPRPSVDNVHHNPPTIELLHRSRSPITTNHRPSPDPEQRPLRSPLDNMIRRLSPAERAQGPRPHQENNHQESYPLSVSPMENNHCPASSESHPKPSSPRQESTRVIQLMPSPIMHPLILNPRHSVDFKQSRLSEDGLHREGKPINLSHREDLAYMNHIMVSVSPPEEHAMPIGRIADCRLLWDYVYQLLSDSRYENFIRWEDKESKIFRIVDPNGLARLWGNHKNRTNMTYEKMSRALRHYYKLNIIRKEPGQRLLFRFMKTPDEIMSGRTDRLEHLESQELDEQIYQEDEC

Sequence of ETV1 (P50549 whole entry): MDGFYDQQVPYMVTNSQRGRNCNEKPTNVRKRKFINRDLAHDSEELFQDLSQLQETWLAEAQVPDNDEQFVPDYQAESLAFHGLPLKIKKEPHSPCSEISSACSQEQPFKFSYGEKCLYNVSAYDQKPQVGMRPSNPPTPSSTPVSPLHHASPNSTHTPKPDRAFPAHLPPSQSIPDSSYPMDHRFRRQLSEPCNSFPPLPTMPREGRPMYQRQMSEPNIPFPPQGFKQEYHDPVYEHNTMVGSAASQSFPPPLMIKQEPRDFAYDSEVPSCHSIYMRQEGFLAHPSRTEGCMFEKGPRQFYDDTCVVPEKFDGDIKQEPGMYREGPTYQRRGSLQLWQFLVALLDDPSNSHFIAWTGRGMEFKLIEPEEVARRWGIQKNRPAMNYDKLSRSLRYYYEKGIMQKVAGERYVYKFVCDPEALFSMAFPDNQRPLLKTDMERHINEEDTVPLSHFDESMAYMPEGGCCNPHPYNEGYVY
Sequence of HSF1 (Q00613 whole entry): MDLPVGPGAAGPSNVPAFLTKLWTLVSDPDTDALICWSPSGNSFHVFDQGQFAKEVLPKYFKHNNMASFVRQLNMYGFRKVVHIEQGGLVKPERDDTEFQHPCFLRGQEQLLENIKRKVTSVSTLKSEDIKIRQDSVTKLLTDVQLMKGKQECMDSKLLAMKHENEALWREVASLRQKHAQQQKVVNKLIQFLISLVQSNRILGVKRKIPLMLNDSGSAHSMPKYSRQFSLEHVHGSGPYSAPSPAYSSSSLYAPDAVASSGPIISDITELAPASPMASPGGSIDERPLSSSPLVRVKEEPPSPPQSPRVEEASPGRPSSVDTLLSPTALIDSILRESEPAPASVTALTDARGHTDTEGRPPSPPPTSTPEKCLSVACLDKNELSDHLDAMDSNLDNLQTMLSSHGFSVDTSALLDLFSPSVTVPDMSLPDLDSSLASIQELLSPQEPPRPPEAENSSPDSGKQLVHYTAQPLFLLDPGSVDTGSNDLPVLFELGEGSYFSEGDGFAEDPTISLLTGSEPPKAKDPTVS
Sequence of ETV5 (P41161 whole entry): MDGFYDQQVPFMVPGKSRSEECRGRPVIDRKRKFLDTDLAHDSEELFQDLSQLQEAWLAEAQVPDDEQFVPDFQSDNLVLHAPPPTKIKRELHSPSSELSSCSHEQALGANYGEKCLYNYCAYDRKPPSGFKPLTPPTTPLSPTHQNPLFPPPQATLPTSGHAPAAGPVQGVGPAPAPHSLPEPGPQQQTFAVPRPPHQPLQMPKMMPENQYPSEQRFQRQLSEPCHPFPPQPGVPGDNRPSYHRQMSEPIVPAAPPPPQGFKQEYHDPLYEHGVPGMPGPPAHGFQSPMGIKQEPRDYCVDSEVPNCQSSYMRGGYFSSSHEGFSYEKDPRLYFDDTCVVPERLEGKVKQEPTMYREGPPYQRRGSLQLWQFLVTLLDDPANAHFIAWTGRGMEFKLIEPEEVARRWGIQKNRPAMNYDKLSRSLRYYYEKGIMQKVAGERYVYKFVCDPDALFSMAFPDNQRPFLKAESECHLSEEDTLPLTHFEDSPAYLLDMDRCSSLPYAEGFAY
Sequence of ELF4 (Q99607 whole entry): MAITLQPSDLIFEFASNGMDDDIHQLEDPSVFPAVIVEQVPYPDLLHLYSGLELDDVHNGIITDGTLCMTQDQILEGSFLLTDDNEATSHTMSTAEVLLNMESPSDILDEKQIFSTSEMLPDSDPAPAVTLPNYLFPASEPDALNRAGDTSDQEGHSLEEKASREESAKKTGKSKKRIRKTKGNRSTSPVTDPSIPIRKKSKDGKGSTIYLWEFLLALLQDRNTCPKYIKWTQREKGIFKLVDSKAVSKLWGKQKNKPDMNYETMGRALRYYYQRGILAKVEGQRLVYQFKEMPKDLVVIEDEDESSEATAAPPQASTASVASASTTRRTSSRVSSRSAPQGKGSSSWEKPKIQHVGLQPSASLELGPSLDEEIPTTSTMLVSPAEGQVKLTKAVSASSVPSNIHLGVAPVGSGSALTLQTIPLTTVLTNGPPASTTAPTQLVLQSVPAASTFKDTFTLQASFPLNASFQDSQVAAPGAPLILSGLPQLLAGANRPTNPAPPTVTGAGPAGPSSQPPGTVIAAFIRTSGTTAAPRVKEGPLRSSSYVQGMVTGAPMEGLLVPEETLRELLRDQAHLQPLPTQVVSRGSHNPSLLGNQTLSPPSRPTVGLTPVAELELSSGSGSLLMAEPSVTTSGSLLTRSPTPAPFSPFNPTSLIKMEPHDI

CCTAGC: the binding signal with FEV is 1.18 fold enrichment (6-mer frequency, TF over GST control); with ETV5 it was 1.15 fold enrichment (6-mer frequency, TF over GST control); with HSF1, 1.17 fold enrichment (6-mer frequency, TF over GST control); with SPIC, 1.17 fold enrichment (6-mer frequency, TF over GST control); with ELF4, 1.16 fold enrichment (6-mer frequency, TF over GST control); in the assay with ELK4, 1.13 fold enrichment (6-mer frequency, TF over GST control). Moreover, the binding signal was 1.13 fold enrichment (6-mer frequency, TF over GST control) in the assay with ETV2; 1.12 fold enrichment (6-mer frequency, TF over GST control) with ELF3; 1.02 fold enrichment (6-mer frequency, TF over GST control) with CRX; 1.13 fold enrichment (6-mer frequency, TF over GST control) with ETV1; 1.26 fold enrichment (6-mer frequency, TF over GST control) with ERF; 1.09 fold enrichment (6-mer frequency, TF over GST control) with ETV3L. The binding signal was 1.11 fold enrichment (6-mer frequency, TF over GST control) in the assay with ETS2; 1.21 fold enrichment (6-mer frequency, TF over GST control) with SPDEF; 1.18 fold enrichment (6-mer frequency, TF over GST control) with ETV7; 1.06 fold enrichment (6-mer frequency, TF over GST control) with ELF5; 1.16 fold enrichment (6-mer frequency, TF over GST control) with ETV3; 1.15 fold enrichment (6-mer frequency, TF over GST control) with ETV6.
